In paper PMC4336329 (PLoS ONE, 2015):
Screen size: about 310,000 compounds; about 14,000 (4.5%) showed an effect of 50% or more. Effects have a minus sign here. Shown is part of a subset that was picked to be rich in strong results.

target: human ether-à-go-go-related gene (hERG) potassium channel (human, UniProt Q12809); experiment: primary screen, population patch clamp on CHO cells stably expressing hERG; higher = less effect of the substance
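Also: peak tail current of the secondary pulse compared with the same well before compound.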

Chain of human ether-à-go-go-related gene (hERG) potassium channel (Q12809 whole entry, looked up): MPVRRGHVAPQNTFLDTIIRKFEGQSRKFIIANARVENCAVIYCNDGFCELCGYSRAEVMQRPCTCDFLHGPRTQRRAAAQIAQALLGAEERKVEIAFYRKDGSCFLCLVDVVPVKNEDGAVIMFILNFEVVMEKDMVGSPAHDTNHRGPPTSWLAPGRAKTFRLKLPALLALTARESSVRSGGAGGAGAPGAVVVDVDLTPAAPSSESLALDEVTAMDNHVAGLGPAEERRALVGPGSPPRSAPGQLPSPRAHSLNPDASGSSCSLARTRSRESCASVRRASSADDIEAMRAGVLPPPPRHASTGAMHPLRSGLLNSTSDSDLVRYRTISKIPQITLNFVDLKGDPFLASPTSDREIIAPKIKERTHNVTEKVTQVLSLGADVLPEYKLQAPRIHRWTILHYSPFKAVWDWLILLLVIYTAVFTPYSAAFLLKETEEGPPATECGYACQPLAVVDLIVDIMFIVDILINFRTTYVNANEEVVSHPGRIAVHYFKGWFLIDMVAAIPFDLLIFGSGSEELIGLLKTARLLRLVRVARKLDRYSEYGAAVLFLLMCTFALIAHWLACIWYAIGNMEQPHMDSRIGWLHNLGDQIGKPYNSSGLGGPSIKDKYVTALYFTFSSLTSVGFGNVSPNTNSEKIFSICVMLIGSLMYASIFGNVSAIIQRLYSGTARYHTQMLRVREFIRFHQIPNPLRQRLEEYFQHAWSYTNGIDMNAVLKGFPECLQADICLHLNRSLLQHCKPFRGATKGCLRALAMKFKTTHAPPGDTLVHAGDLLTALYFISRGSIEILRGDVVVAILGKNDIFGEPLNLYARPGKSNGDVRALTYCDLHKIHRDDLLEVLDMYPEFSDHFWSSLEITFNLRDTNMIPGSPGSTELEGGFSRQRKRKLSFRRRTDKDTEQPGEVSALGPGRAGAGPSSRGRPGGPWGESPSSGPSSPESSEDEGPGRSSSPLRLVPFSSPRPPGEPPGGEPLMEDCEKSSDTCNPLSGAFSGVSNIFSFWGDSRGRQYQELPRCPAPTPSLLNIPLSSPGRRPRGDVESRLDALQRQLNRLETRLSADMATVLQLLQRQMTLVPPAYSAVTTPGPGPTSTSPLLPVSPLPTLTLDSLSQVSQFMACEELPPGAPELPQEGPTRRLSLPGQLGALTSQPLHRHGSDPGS

Row | SMILES | hERG current change (%, negative = inhibition) at 10uM
1 | COc1nnc(-c2ccc(N3CCOCC3)c(NC(C)=O)c2)c2ccccc12 | -1.4%
2 | COC(=O)C(Cc1ccccc1)NC(=O)c1cc(=O)[nH]c2ccccc12 (stereo not shown) | 17.6%
3 | Cc1c(NC(=O)COC(=O)C2(c3ccccc3F)CCCC2)c(=O)n(-c2ccccc2)n1C | -1.01%
4 | CN(CC1CCOCC1)C(=O)CC1C(=O)NCCN1Cc1ccc(Cl)c(F)c1 (stereo not shown) | 10.4%
5 | CNC(=S)N1CCn2cccc2C1c1cccnc1 (stereo not shown) | 6.45%
6 | O=C1[C@@H]2[C@H](C(=O)N1Cc1cccnc1)[C@H]1C=C[C@@H]2C1 | -3.89%
7 | COc1ccc(OC)c(S(=O)(=O)N2CCC(C(=O)NCc3ccccc3)CC2)c1 | -9.9%
8 | CCCC(=O)N(CCN1CCOCC1)c1nc2c(C)cccc2s1.Cl | -7.14%
9 | CCOC(=O)C1CCCCN1C(=O)CCc1c(C)nc2cc(-c3ccccc3)nn2c1C (stereo not shown) | -64.4%
10 | O=C(CSc1ncccn1)Nc1ccc(S(=O)(=O)N2CCCCC2)cc1 | -12.9%
11 | CCOC(=O)C1=C(C)N=C2SCCC(=O)N2C1c1cccs1 (stereo not shown) | -10.2%
12 | O=C1NC(=Nc2ccccc2Cl)S/C1=C\c1cccc([N+](=O)[O-])c1 | -0.316%
13 | Cc1ccc(N2CC(C(=O)N3CCC(C(=O)Nc4ccc(Br)cc4)CC3)CC2=O)cc1 (stereo not shown) | -64.2%
14 | CC(C)C[C@@]12C(=O)N(c3cccc(Cl)c3)C(=O)N1[C@H](c1ccc(Cl)cc1)[C@@H]1C(=O)N(C3CCCCC3)C(=O)[C@@H]12 | 11.2%
15 | COc1ccc(-c2nnnn2-c2ccccc2OC)cc1 | -9.02%
16 | CN1CCc2c(sc3c2C(=O)NC(c2ccccn2)N3)C1 (stereo not shown) | -1.35%
17 | C(=N\Nc1nc(N2CCOCC2)nc(N2CCOCC2)n1)/c1ccco1 | 30.2%
18 | CC1=C(C/C=C(\C)CCCC(C)CCCC(C)CCCC(C)C)C(=O)c2ccccc2C1=O (stereo not shown) | 25.4%
19 | O=C(CSc1ncccn1)Nc1ncc(C(F)(F)F)cc1Cl | 47.2%
20 | O=C1CCN(CCc2ccccc2)CCN1[C@H](COc1ccccc1)Cc1ccccc1 | -78.6%
21 | CC(C)CN(CC(C)C)CC(O)COc1ccc([N+](=O)[O-])cc1.Cl (stereo not shown) | -66.8%
22 | OCCC1CN(Cc2ccc(Oc3ncccn3)cc2)CCN1C1CCCC1 (stereo not shown) | 8.16%

Row | SMILES | hERG current change (%, negative = inhibition) at 10uM
23 | CC(C)c1nnc(NC(=O)CCC(=O)NC2CCCCC2)s1 | 1.73%
24 | O=C(NCCN1CCOCC1)[C@H](Cc1ccccc1)N1C(=O)c2ccccc2C1=O | -2.06%
25 | O=C(Cc1ccc(F)cc1)N1CCC(CC2CC(c3ccc(Cl)cc3)=NO2)(C(=O)NCC2CCCCC2)CC1 (stereo not shown) | -72.3%
26 | CCN(CC)CCCN(Cc1cc2cc3c(cc2[nH]c1=O)OCO3)C(=S)NCCOC | 5.4%
27 | COc1ccc(CCN2CCCC(CN(C)Cc3cc(OC)c(OC)c(OC)c3)C2)cc1 (stereo not shown) | -51.6%
28 | COC(=O)c1c(NC(=O)CN2CCN(Cc3ccc4c(c3)OCO4)CC2)sc(C)c1C.O=C(O)C(=O)O | -28.9%
29 | Cc1cc(C)nc(SCc2cc(=O)c(OC(=O)c3cccc([N+](=O)[O-])c3)co2)n1 | -32.5%
30 | COCCn1nnnc1C(c1ccccc1)N1CCN(C(=O)c2ccco2)CC1.Cl (stereo not shown) | 16.7%
31 | O=C(CN(c1cccc(C(F)(F)F)c1)S(=O)(=O)c1ccccc1)N1CCOCC1 | -30.5%
32 | Cc1ccc(C2CC(c3cccc(Br)c3)Nc3nnnn32)cc1 (stereo not shown) | -7.07%
33 | Cc1sc[n+](CC(=O)c2ccc(Br)cc2)c1C.[Br-] | -12.7%
34 | O=C(c1cc(-c2ccccc2)nc2ccccc12)N1CCN(C2CCS(=O)(=O)C2)CC1 (stereo not shown) | -25%
35 | C[n+]1cc(-c2ccccc2)n2c1CCCCC2.[I-] | 4.03%
36 | Cc1cc(C)n(C(=O)CCCC(=O)n2nc(C)cc2C)n1 | -4.17%
37 | CCCCCn1c(NC2CCCCC2)nc2c1c(=O)[nH]c(=O)n2C | -17.6%
38 | CC1CCN(C(=O)c2[nH]cnc2C(=O)N2CCN(C(=O)OC(C)(C)C)CC2)CC1 | 19%
39 | CC(=O)O.Cc1ccc(C2C(C(=O)c3cccs3)=C(O)C(=O)N2c2ccc(S(N)(=O)=O)cc2)cc1 (stereo not shown) | 16.5%
40 | CSc1nncc(/C(C)=N\Nc2ccccc2)n1 | 9.18%
41 | CCOC(=O)C1CCN(C(=O)CN(c2ccc3c(c2)OCCO3)S(=O)(=O)c2ccccc2)CC1 | -53.1%
42 | Cc1ccc(C(O)CN2C3=NCCN3c3ccccc32)cc1.Cl (stereo not shown) | -61.1%
43 | CC(C)=CCN1CCN(Cc2ccc3nsnc3c2)CC1CCO (stereo not shown) | -19.4%
